Measured values: PubChem BioAssay AID686970 (National Center for Advancing Translational Sciences (NCATS), 2013)
Screen size: about 360,000 compounds; about 6,000 (1.7%) were called active. About 8% were inconclusive and are not listed. Calls come from the whole dose curve; as a rule, active = well fitted cell-killing curve with a large enough effect; inconclusive = small, poorly fitted or top-dose-only effect, or effect the other way; inactive = flat fitted curve, though single readings scatter. The sample as a whole holds a higher share of actives than the screen did.

Experiment: qHTS for induction of synthetic lethality in tumor cells producing 2HG: qHTS for the HT-1080-NT fibrosarcoma cell line;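 note: NT is the 2HG producing partner of a matched IDH1 knockdown line; nearly all actives have a fitted effect of over 55% in size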;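 for activity, negative = less viability: 0% = DMSO-treated cells and -100% = media-only wells without cells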
Conditions: HT-1080-NT fibrosarcoma viability, CellTiter-Glo ATP luminescence, 48 h; series mostly up to 46.1 µM; activity, negative = less viability: at the top concentration
Method in brief: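 Luminescent CellTiter-Glo readout after 48 hours of compound exposure at 37 degrees C defined viability of HT-1080-NT cells. Activity was normalized to DMSO wells and cell-free media wells; concentration-response curves were fitted and assigned curve classes.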
Potency is the fitted concentration of half-maximal effect.

SMILES | activity, negative = less viability | Potency
COc1ccc(-c2c(C)cc3oc(=O)cc(-c4ccccc4)c3c2C)cc1F | 10.6% (inactive) | 
COc1ccc(CCn2c3c(c(=O)[nH]c2=S)CN(C(C)C)CN3)cc1OC | 2.34% (inactive) | 
Cc1cc2c3ccccc3[nH]c(=O)n2n1 | 15.6% (inactive) | 
Cc1cc(NC(=O)/C=C/C(=O)N(c2ccccc2C)C(C(=O)NC2CCCC2)c2ccc(F)cc2)no1 (stereo unspecified) |  | 11.2 µM (active)
Cc1cccc(C)c1NC(=O)C(c1ccc(C(F)(F)F)cc1)n1c(=O)c(-c2ccco2)nc2ccccc21 (stereo unspecified) | -22.7% (inactive) | 
CN1OC[C@@H]2CN(S(=O)(=O)c3cccc(C(F)(F)F)c3)[C@H](c3ccc(-c4cc5ccccc5o4)cc3)C[C@@H]21 | 1.49% (inactive) | 
COc1ccc(NC(=O)CNC(=O)Cc2ccccc2)cc1OC | -0.905% (inactive) | 
O=C1CCC(=O)N1CCC(=O)N(C(=O)NC1CCCCC1)C1CCCCC1 | 2.37% (inactive) | 
COc1ccc(NC(=O)CCCOc2ccc(C(C)=O)cc2)cc1S(=O)(=O)N1CCCCC1 | -10.6% (inactive) | 
COc1ccc(S(=O)(=O)N(C)C)cc1NC(=O)COC(=O)c1n[nH]c2ccccc12 | 4.86% (inactive) | 
O=C1[C@H]2[C@@H](c3ccc(C(F)(F)F)cc3)N[C@]3(CCCN(Cc4ccc(Cl)cc4)C3=O)[C@H]2C(=O)N1Cc1ccccc1 | -17.1% (inactive) | 
CCN(CC)C(=O)C1=C(C)N(Cc2ccc(F)cc2)C(=O)C(CC(=O)NCc2cccc3ccccc23)C1 (stereo unspecified) | -8.28% (inactive) | 
C=CCNc1nc(N)c([N+](=O)[O-])c(NC2CCCCC2)n1 | 0.683% (inactive) | 
COc1cccc(C(O)c2nc3ccccc3n2C)c1 (stereo unspecified) | -2.98% (inactive) | 
NC(=O)Cn1cc(/C=N\NS(=O)(=O)c2ccccc2)c2ccccc21 | 0.259% (inactive) | 
CCOC(=O)N(C)c1c(CC)nc2c(OCc3ccccc3C(=O)OC)cccn12 | -10.3% (inactive) | 
CC1(C(=O)Nc2cccc3c2CCCC3)CCN1C(=O)C1(c2ccccc2)CC1 (stereo unspecified) | -21.9% (inactive) | 
O=C(Nc1cccc(-c2cscn2)c1)C1CCN(Cc2ccsc2)CC1 | -10.8% (inactive) | 
O=C(COc1ccc(S(=O)(=O)N2CCCC2)cc1[N+](=O)[O-])N1CCCCC1 | 3.38% (inactive) | 
COC(=O)[C@]12CCCCC=C1N(Cc1ccc(Cl)cc1Cl)C(=O)[C@H](CC(=O)NCc1cccc3ccccc13)C2 | -25.6% (inactive) | 
Cc1ccc(NC(=O)COC(=O)CN2CCSC2=O)cc1F | 2.14% (inactive) | 
COc1ccc(NS(=O)(=O)c2ccc(NC(=O)c3ccc(N(C)S(C)(=O)=O)cc3)cc2)cc1 |  | 18.4 µM (active)
O=C(Nc1ccc(C(=O)N2CCOCC2)cc1)Nc1cccc(C(F)(F)F)c1 | 3.58% (inactive) | 
CCNC(=S)Nc1ccc2c(c1)c(=O)n(C)n2Cc1ccc(Cl)cc1 | -1.44% (inactive) | 
CCOc1cc(/C=C(\C#N)c2nc(-c3cccs3)c(NC(C)=O)s2)ccc1O |  | 3.26 µM (active)
CN(NC(=O)c1ccccc1F)c1nc(C(F)(F)F)nc2ccccc12 |  | 0.291 µM (active)

SMILES | activity, negative = less viability | Potency
COc1ccc(-c2nn(-c3ccccc3)cc2C(=O)Nc2nccs2)cc1OC | -2.1% (inactive) | 
CCOCCCn1c(NN)nc2ccccc2c1=O | 1.83% (inactive) | 
CCOC(=O)CSC1=C(C#N)C(c2sccc2C)CC(=O)N1 (stereo unspecified) |  | 2.51 µM (active)
COc1ccc(-c2c(C)cc3oc(=O)cc(-c4ccccc4)c3c2C)cc1OC | 7.56% (inactive) | 
CSc1nc(N(C)NC(=O)c2cccc(C)c2)c2ccccc2n1 |  | 0.13 µM (active)
COc1ccc(CC(=O)Nc2sc(Cc3ccccc3)c(C)c2C(N)=O)cc1 | -16.4% (inactive) | 
COc1ccc2sc(-c3ccc(S(C)(=O)=O)cc3)c(-c3ccc(C(N)=O)cc3)c2c1 | -27.8% (inactive) | 
COC(=O)C1C(=O)c2c([nH]c(C(=O)OCCSC)c2C)CC1C (stereo unspecified) | 4.76% (inactive) | 
CCOC(=O)[C@]12CCCC=C1N(Cc1ccc(Cl)cc1Cl)C(=O)[C@H](CC(=O)N1CCCCC1)C2 | 14.2% (inactive) | 
CC(C)(C)c1ccc(S(=O)(=O)NC(=O)C2(C)CCN2C(=O)CC2CC2)cc1 (stereo unspecified) | 16.8% (inactive) | 
CC(=O)Nc1cc(-c2ccccc2N(C)C)cn2c(-c3ccc(F)c(Cl)c3)cnc12 |  | 29.1 µM (active)
Cc1ccccc1C(OCC(O)CN1CCCCC1CCO)c1ccccc1 (stereo unspecified) | -27.5% (inactive) | 
O=C(Nc1nnc(S(=O)(=O)N2CCOCC2)s1)c1cccc(Br)c1 | -28% (inactive) | 
CC1(C(=O)NS(=O)(=O)c2ccc(C#N)cc2)CCN1C(=O)c1ccc(C2CCCCC2)cc1 (stereo unspecified) | -12.9% (inactive) | 
COc1ccc(CC(NC(C)=O)C(=O)NC2CCN(C(=O)c3ccc(OC)c(OC)c3)CC2)cc1OC (stereo unspecified) | 8.35% (inactive) | 
Brc1ccc2nc(-c3ccccc3)c(Cc3ccccc3)n2c1 | 17.3% (inactive) | 
Cc1ccc(OCC(=O)OC(C)CN(C)Cc2ccccc2)cc1 (stereo unspecified) | 1.64% (inactive) | 
O=C(NCC1CCN(Cc2ccccc2Cl)CC1)Nc1cccc(Cl)c1 | -26.3% (inactive) | 
Cc1cccc(CN2CCN(C3CN(Cc4cn(Cc5cc(C)cc(C)c5)nn4)S(=O)(=O)C3)CC2)c1 (stereo unspecified) | -14% (inactive) | 
Cc1cc(Br)ccc1NC(=O)CCCOc1cc(=O)n(C)c2ccccc12 | -24.6% (inactive) | 
O=[N+]([O-])c1ccc(Oc2ccc(F)cc2Br)c2ccncc12 |  | 16.4 µM (active)
CC1(Cc2ccccc2C#N)C(=O)Nc2ccc(-c3ccc4[nH]ccc4c3)cc21 (stereo unspecified) |  | 7.31 µM (active)
CC(=O)Nc1cccc(Nc2ccc(C#N)cc2)c1 | 3.54% (inactive) | 
CC(CN1CCOCC1)OC(=O)c1ccc(Cl)cc1Cl (stereo unspecified) | -1.94% (inactive) | 
O=C(Nc1cccc2ccccc12)NC1CC1 | 0.702% (inactive) | 
O=C(NCc1cccc(C(F)(F)F)c1)c1ccc2sc(COCCO)nc2c1 | 0.384% (inactive) | 

SMILES | activity, negative = less viability | Potency
NS(=O)(=O)c1ccc(CNC(=O)c2cc(S(=O)(=O)N3CCOCC3)ccc2N2CCCC2)cc1 | 0.267% (inactive) | 
C=CCNC(=O)/C(=C\c1cccc([N+](=O)[O-])c1)NC(=O)c1ccccc1 | 14.3% (inactive) | 
COCCCNC(=O)c1cccc2c(-c3ccc(O)c(OC)c3)coc12 | -6.37% (inactive) | 
C/C(=N/Nc1ccc(Cl)cc1)c1cnnc(-c2ccccc2)n1 | 12.4% (inactive) | 
CCOC1=C2[C@H]([C@H]3C(=O)N(c4ccccc4)C(=O)[C@H]3C1)[C@@H](c1ccccc1)N(S(=O)(=O)c1ccc(C)cc1)[C@H]2c1ccccc1 | 24.4% (inactive) | 
Cc1ccc(S(=O)(=O)N2CCOCC2)cc1NC(=O)c1ccncc1 | 0.491% (inactive) | 
CCc1ccc(C(CNc2nc(C(F)(F)F)nc3ccccc23)N(C)C)cc1 (stereo unspecified) |  | 23.1 µM (active)
CCc1nc2c(OCCOc3ccccc3)cccn2c1N(C)C(=O)c1ccccc1F | -7.46% (inactive) | 
COc1ccc(CNC(=O)c2ccc(-c3cccnc3)c3ccoc23)cc1OC | -8.56% (inactive) | 
CC1Cc2[nH][nH]c(=O)c2C(C2CCCC2)O1 (stereo unspecified) | 3.75% (inactive) | 
Cc1cc(C)c2nc(N(CCN(C)C)C(=O)/C=C/c3cccs3)sc2c1 | 0.0633% (inactive) | 
O=C(CSc1nc(Nc2ccccc2)nc(N2CCOCC2)n1)Nc1cc(Cl)ccc1O |  | 16.4 µM (active)
CCCCNC(=O)CSc1nc2n[nH]c(C)c2c(=N)n1-c1cccc(Cl)c1C | 1.53% [at 9.24 µM] (inactive) | 
Cc1ccccc1S(=O)(=O)NC(=O)C1(C)CCN1C(=O)Cc1ccc(Cl)cc1Cl (stereo unspecified) | 0.417% (inactive) | 
Nc1c(C(=O)NCc2ccccc2)nnn1Cc1cccc(Cl)c1 |  | 13 µM (active)
COc1ccc([C@H]2C[C@@H](n3cc(COC(=O)c4ccccc4)nn3)[C@H](O)CN2C(=O)c2cccs2)cc1 | -16.2% (inactive) | 
COCCSc1nnc(NC(=O)CCS(=O)(=O)Cc2ccccc2)s1 | 21.1% (inactive) | 
COC(=O)Cn1c2ccc(C)cc2c2nc(C)sc21 | 11% (inactive) | 
CC1=C(C(=O)N2CCOCC2)CC(CC(=O)NCCCN(C)C)C(=O)N1Cc1ccc(C(C)(C)C)cc1 (stereo unspecified) | 14.2% (inactive) | 
CC1CCCC(C)N1C(=O)COC(=O)c1ccccc1C(=O)c1ccccc1 (stereo unspecified) | 10.5% (inactive) | 
Cc1cccc(C)c1NC(=O)N1CC(C)OC(C)C1 (stereo unspecified) | 2.26% (inactive) | 
CCCCN1CC(N2CCN(Cc3cccc(C)c3)CC2)CS1(=O)=O (stereo unspecified) | 13.1% (inactive) | 
Cc1nc(C(F)(F)F)ccc1C(=O)N1CCC1(C)C(=O)NS(=O)(=O)c1ccccc1Cl (stereo unspecified) | 23.3% (inactive) | 
CN1CCN(C(=O)c2ccc(-c3cc4nc(NCc5cccnc5)n(C)c(=O)c4s3)cc2)CC1 | -6.36% (inactive) | 
O=C(Nc1ccc2c(c1)[C@@H]1C[C@@H](CC(=O)N3CCCCC3)O[C@@H](CO)[C@@H]1O2)NC1CCCCC1 | -11% (inactive) | 
COc1ccccc1NC(=O)/C=C/C(N)=O |  | 8.91 µM (active)

SMILES | activity, negative = less viability | Potency
Cc1nc(C(F)(F)F)ccc1C(=O)N1CCC1(C)C(=O)NS(=O)(=O)c1ccccc1 (stereo unspecified) | 0.451% (inactive) | 
CCN(CC)C(=O)CCC(=O)Nc1ccc(C(=O)OC)cc1 | -1.07% (inactive) | 
O=C(COc1cccc(Cl)c1)NCc1ccccc1 | 5.28% (inactive) | 
CN1CCN(C2Cc3ccc(Cl)cc3Sc3ccc(F)cc32)CC1 (stereo unspecified) |  | 14.6 µM (active)
CCCCC(=O)N(C)c1c(CC)nc2c(OCc3ccc(S(C)(=O)=O)cc3)cccn12 | -15% (inactive) | 
COC(=O)[C@]12CCCCC=C1N(Cc1ccccc1)C(=O)[C@H](CC(=O)NCc1ccc(C)o1)C2 | 17.2% (inactive) | 
Cc1ccc(Oc2ccc3c(c2)C(=O)N(c2cccc4cccnc24)C3=O)cc1 | 0.506% (inactive) | 
CC(C)(O)C#Cc1ccc(CN2CCC(CO)(CCc3ccccc3)CC2)cc1 | -5.63% (inactive) | 
O=C(NC1CCCCC1)C(c1cc2ccccc2o1)n1c(=O)c(-c2ccco2)nc2ccccc21 (stereo unspecified) | -11.5% (inactive) | 
COc1cccc(/C=N/Nc2ncc(C(F)(F)F)cc2Cl)c1O |  | 16.4 µM (active)
CC(=O)c1nn(-c2ccccc2)c(=Nc2ccccc2)cc1C | 12.8% (inactive) | 
CCOc1cc(-c2cc(-c3ccc(NC(C)=O)cc3)nc(N)c2C#N)ccc1O | -16.4% (inactive) | 
O=C(Nc1nnc(SCc2c(Cl)cccc2Cl)s1)c1cccc([N+](=O)[O-])c1 | 0.797% (inactive) | 
O=C(Nc1ccc(Cl)cc1)c1csc([C@@H]2O[C@H](CO)[C@H](O)[C@H](O)[C@H]2O)n1 | 5.67% (inactive) | 
Cc1cccc(C)c1NC(=O)CN(C)C(=O)CCC(=O)c1ccccc1 | 15.1% (inactive) | 
CCN(CC)CCn1c2ccc(Cl)cc2c2nc(C)sc21 |  | 28.2 µM (active)
Cc1cccc2cc3c(N)c(C(=O)N4CCCc5ccccc54)sc3nc12 |  | 3.26 µM (active)
Cc1cc(C)cc(NS(=O)(=O)c2ccc(Oc3ncc(C(F)(F)F)cc3Cl)cc2)c1 |  | 23.1 µM (active)
CCOC(=O)N1CCN(CCC(=O)Nc2ccccc2)CC1 | 16.3% (inactive) | 
O=C(CCC(=O)OCc1ccc(Cl)cc1)Nc1ccccc1 | 8.34% (inactive) | 
Cc1ccc(C(=O)Nc2c(-c3ccccc3)[nH][nH]c2=O)cc1 | 18.6% (inactive) | 
CCCNC(=O)C1(C)CCCN(Cc2c(C)nn(-c3ccccc3)c2C)C1 (stereo unspecified) | 12.6% (inactive) | 
COc1cccc(NC(=O)C2(C)CCN2Cc2ccccc2Cl)c1 (stereo unspecified) | -22.6% (inactive) | 
